Compound activity: PubChem, National Center for Advancing Translational Sciences (NCATS)
Rows were chosen to be rich in hits. Some 3% of all compounds tested hit in one or more screens of this group.
PMP22 txn: Cell-based coincidence reporter assay to measure PMP22 gene transcription in S16 Pmp22-F2sN cells - Primary screen. Potency, µM (top dose mostly 57.5 µM), without a hit: at the top dose activity change, negative = inhibition, usual class: inhibitors. 43,000 compounds, 2% hits. S16 Pmp22-F2sN Schwann cells, FLuc/NLuc coincidence luminescence, 24 h; active = clear falling dose curves in both reporters; inconclusive = both reporters move, but less clearly or upward; inactive = either reporter flat; the % is the NLuc reporter signal; note: potency is the fitted concentration of half-maximal effect; % is set by controls: 0 for no effect and ±100 for the full control effect
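Luminescent read-out of sequential FLuc and NLuc signals from a reporter embedded in the Pmp22 3' UTR of S16 Schwann cells, taken after 24 h compound exposure at 37C; compounds reducing both signals score as inhibitors of expression.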
p53null 32C kill: qHTS Screen for Compounds that Selectively Target Cancer Cells with p53 Mutations: Cytotoxicity of p53 Null Cells at the Permissive Temperature. Potency, µM (highest dose often 46.1 µM), for the others: at the top dose activity change, negative = cytotoxicity, actives largely listed as cytotoxic. AID 903, 2007. 55,000 compounds, 0.62% hits. H1299-neo p53 null cells, ATP luminescence, 24 h, 32C;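 note: potency is the fitted concentration of half-maximal effect; 0% = DMSO only and -100% = full killing by 100 µM tamoxifen; nearly all actives have a fitted effect of over 55% in size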
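H1299-neo (p53 null) cells, 600/well, treated 24 h at 32C with compound up to 46 uM; ATPlite luminescence viability, normalized to DMSO and 100 uM tamoxifen; AC50 by Hill fit.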
p53null 39C kill: qHTS Screen for Compounds that Selectively Target Cancer Cells with p53 Mutations: Cytotoxicity of p53 Null Cells at the Nonpermissive Temperature; H1299 p53-null (neo) cells, 39C, ATPlite viability, 24 h; Potency, µM (top dose mostly 46.1 µM), without a hit: at the top dose activity, negative = cell killing, hits mostly cytotoxic; 55,000 compounds, 0.97% hits;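 note: potency is the fitted concentration of half-maximal effect; 0% = DMSO only and -100% = full killing by 100 µM tamoxifen; nearly all actives have a fitted effect of over 50% in size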
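Concentration-response (up to 46 uM) was run for 24 h at the nonpermissive 39C on H1299-p53A138V or H1299-neo cells. ATP content was measured with ATPlite luminescence. AC50 values were Hill-modeled after normalizing between DMSO and 100 uM tamoxifen killing.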
mTORC1 inh: Acumen qHTS Assay for Inhibitors of the mTORC1 Signaling Pathway in MEF (Tsc2-/-, p53-/-) Cells: Sytravon. Tsc2-/- p53-/- MEF, phospho-rpS6 immunofluorescence/PI, 24 h. Potency, µM (doses to about 38.3 µM), without a hit: top-dose activity change, negative = inhibition, most hits filed as inhibitors. 44,000 compounds, 0.78% hits. AID 493208, 2011;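 note: potency is the fitted concentration of half-maximal effect; plate controls were DMSO for no effect and rapamycin for full effect; nearly all actives have a fitted effect of over 50% in size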
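Read-out: phospho-S6 Alexa-488 intensity over PI intensity per well, scored as % active cells using thresholds from rapamycin (7.5 nM) and DMSO controls. Tsc2-/-, p53-/- MEFs exposed to compound for 24 h; PI cell count recorded as viability.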
S16 F2sN tox: Cell viability qHTS assay in S16 Pmp22-F2sN cells. S16 Pmp22-F2sN Schwann cells viability, CellTiter-Glo, 24 h. Potency, µM (series often up to 57.5 µM), without a hit: at the highest dose activity change, negative = cytotoxicity, actives largely listed as cytotoxic. 43,000 compounds, 0.48% hits. AID 1508642, 2021; note: potency is the fitted concentration of half-maximal effect; % is set by controls: 0 for no effect and ±100 for the full control effect; nearly all actives have a fitted effect of over 65% in size
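S16 Pmp22-F2sN Schwann cells (500-1,000/well) in phenol-red-free DMEM with 10% FBS received 23 nL compound by pin tool for 24 h at 37 °C. Viability was then read as CellTiter-Glo luminescence after 15 min at room temperature.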
OvCa metastasis: Primary qHTS assay for Inhibitors of ovarian cancer metastasis using an organotypic tumor microenvironment (TME) model; SKOV3ip1-GFP adhesion/invasion on 3D omental model, fluorescence; Potency, µM (highest dose often 45.8 µM), without a hit: at the top dose activity change, negative = inhibition, hits mostly inhibitors; 46,000 compounds, 0.1% hits; AID 1963576, 2024;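 note: potency is the fitted concentration of half-maximal effect; plate controls were DMSO wells for no effect and tomatine positive control wells for full effect; nearly all actives have a fitted effect of over 65% in size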
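Primary human omental fibroblast/mesothelial 3D culture pre-formed 48 h. SKOV3ip1-GFP cells added with compounds (0.36-46 umol/L), incubated 2 h RT/16 h 37 C, fixed; GFP cells quantified at 488/509 nm.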
NLuc sat counter: Biochemical NLuc saturation counterscreen for small molecule modulators of PMP22 gene expression - Nano-Glo assay; 690 compounds, 4% hits; shares compounds with PMP22 txn; Potency, µM (top dose mostly 57.5 µM), inactives show at the highest dose activity change, negative = inhibition, hits mostly inhibitors; Secreted NLuc enzyme (filtered S16 cell medium), Nano-Glo luminescence; note: potency is the fitted concentration of half-maximal effect; % is set by controls: 0 for no effect and ±100 for the full control effect
NLuc Km counter: Biochemical coelenterazine-based NLuc counterscreen for small molecule modulators of PMP22 gene expression - Km assay; AID 1508639, 2021; 690 compounds, 5% hits; Potency, µM (highest dose often 57.5 µM), without a hit: at the top dose activity change, negative = inhibition, actives largely listed as inhibitors; shares compounds with PMP22 txn; secreted NLuc enzyme, coelenterazine luminescence, Km conditions; note: potency is the fitted concentration of half-maximal effect; % is set by controls: 0 for no effect and ±100 for the full control effect
FLuc ctr PMP22: Biochemical FLuc counterscreen for small molecule modulators of PMP22 gene expression | Potency, µM (doses to about 57.5 µM), inactives show at the top dose activity, negative = inhibition, actives largely listed as inhibitors | purified P. pyralis FLuc, luminescence, 10 min | 690 tested, under 10 active | shares compounds with PMP22 txn; note: % of control where 0% means no effect
Target sequence (P08659 whole entry, looked up): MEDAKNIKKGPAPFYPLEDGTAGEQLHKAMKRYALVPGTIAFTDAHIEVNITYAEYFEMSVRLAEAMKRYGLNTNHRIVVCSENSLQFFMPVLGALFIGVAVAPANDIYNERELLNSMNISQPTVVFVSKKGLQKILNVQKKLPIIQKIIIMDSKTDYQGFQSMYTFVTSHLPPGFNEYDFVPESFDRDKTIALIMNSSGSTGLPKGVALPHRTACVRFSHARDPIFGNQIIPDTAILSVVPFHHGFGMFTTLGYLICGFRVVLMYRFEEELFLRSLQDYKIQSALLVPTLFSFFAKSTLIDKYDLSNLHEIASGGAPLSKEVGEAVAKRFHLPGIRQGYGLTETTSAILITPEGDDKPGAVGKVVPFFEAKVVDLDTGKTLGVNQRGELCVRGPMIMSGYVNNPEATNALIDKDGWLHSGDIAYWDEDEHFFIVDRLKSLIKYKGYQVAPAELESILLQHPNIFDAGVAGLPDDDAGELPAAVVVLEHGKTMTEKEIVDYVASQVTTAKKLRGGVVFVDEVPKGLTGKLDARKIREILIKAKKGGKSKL
S16 viab conf: Cell viability qHTS assay in S16 Pmp22-F2sN cells - Confirmatory screen; shares compounds with PMP22 txn; S16 Schwann cells viability, CellTiter-Glo ATP luminescence, 24 h; Potency, µM (series often up to 57.5 µM), for inactives: at the top dose activity change, negative = viability loss, usual class: cytotoxic; 690 compounds, 7% hits; note: potency is the fitted concentration of half-maximal effect; % is set by controls: 0 for no effect and ±100 for the full control effect
PMP22 txn conf: Cell-based coincidence reporter assay to measure PMP22 gene transcription in S16 Pmp22-F2sN cells - Confirmatory screen; shares compounds with PMP22 txn; S16 Schwann cells Pmp22-F2sN, dual luciferase, 24 h; Potency, µM (doses to about 57.5 µM), for inactives: at the highest dose activity change, negative = inhibition, hits mostly inhibitors; 690 compounds, 22% hits; AID 1508646, 2021; active = clear falling dose curves in both reporters; inconclusive = both reporters move, but less clearly or upward; inactive = either reporter flat; the % is the FLuc reporter signal; note: potency is the fitted concentration of half-maximal effect
* hit, by the source's call; i = inactive; ? = inconclusive; nt = no result given. Unless noted, calls come from the whole dose curve; as a rule, active = well fitted curve in the direction sought with a large enough effect; inconclusive = small, poorly fitted or top-dose-only effect, or another doubt; inactive = no such curve, though single readings can be large; an effect the other way counts as inactive or inconclusive.

SMILES | PMP22 txn | p53null 32C kill | p53null 39C kill | mTORC1 inh | S16 F2sN tox | OvCa metastasis | NLuc sat counter | NLuc Km counter | FLuc ctr PMP22 | S16 viab conf | PMP22 txn conf
Cc1ccc(NC(=O)CSc2nc3ccccc3nc2Cc2ccccc2)c(C)c1 | 9.5µM* | 4% | 6% | 0% | -3% | -3% | -4% | -3% | -1% | 17% | ?
NS(=O)(=O)c1ccc(NC2=CC(=O)c3ccccc3C2=O)cc1 | nt | nt | nt | nt | nt | -12% | nt | nt | nt | nt | nt
COc1ccc(/C=C/C(=O)Nc2ccc3nc4c(c(Nc5ccccc5OC)c3c2)CCCC4)cc1 | ? | -9% | ? | 2.3µM* | ? | 1.3µM* | nt | nt | nt | nt | nt
O=C(NCc1ccc(Cl)cc1)C(=O)Nc1cccc(Br)c1 | 16µM* | 2% | -14% | -4% | -17% | i | -7% | 0% | 4% | ? | ?
N#CNC(=NCCCCCCOc1ccc(Cl)cc1)Nc1ccncc1 | nt | nt | nt | nt | nt | -9% | nt | nt | nt | nt | nt
COCCNC(=O)C1CCN(C(=O)c2cc3sccc3n2Cc2ccc(Cl)cc2)CC1 | 10µM* | 11% | 9% | 1% | ? | i | nt | nt | nt | nt | nt
CC1CCN(S(=O)(=O)c2ccc3nc(Nc4cccc(C(F)(F)F)c4)ccc3c2)CC1 | ? | -17% | 11µM* | ? | ? | -18% | nt | nt | nt | nt | nt
CCCCn1c(=O)n(Cc2ccccc2F)c(=O)c2[nH]c(Cc3ccc(NC(C)=O)cc3)nc21 | nt | nt | nt | nt | nt | -22% | nt | nt | nt | nt | nt
CCC(C)NC(=O)CSc1c2c(nc3cc(Cl)ccc13)CCCC2 (stereo unspecified) | 12µM* | 2% | -30% | -3% | 4% | 3% | ? | ? | 5% | 7% | ?
CCOc1ccc(NC(=O)Cn2c(=O)n(Cc3ccc4c(c3)OCO4)c(=O)c3ccc(C(=O)NC4CCCCC4)cc32)cc1 | 17µM* | -3% | 27% | 0% | 1% | i | 4% | 10% | 0% | ? | 13µM*
Cc1ccc(-c2cnc(NCc3c(F)cccc3Cl)n2C)cc1 | -114% | -21% | -17% | -26% | -18% | -3% | nt | nt | nt | nt | nt
COC(=O)N1CCN(Cc2cccc(NC(=O)Nc3ccc(C)nc3)c2F)CC1 | nt | nt | nt | nt | nt | 5% | nt | nt | nt | nt | nt
COc1cccc(N2CCN(C(=O)c3ccc(CS(=O)c4cccc(Cl)c4)o3)CC2)c1 (stereo unspecified) | 5µM* | -3% | -20% | ? | -14% | i | ? | ? | 1% | -8% | ?
CCC[C@H]1C[C@H](C(=O)N[C@@H]([C@@H]2O[C@@H](SC)[C@@H](O)[C@@H](O)[C@@H]2O)[C@H](C)Cl)N(C)C1 | nt | nt | nt | nt | nt | 12% | nt | nt | nt | nt | nt
CCc1cc2c(cc1N1CCC(N3CCOCC3)CC1)C(C)(C)c1[nH]c3cc(C#N)ccc3c1C2=O | nt | nt | nt | nt | nt | -3% | nt | nt | nt | nt | nt
CCOc1ccc(CNC(=O)CSc2c3c(nc4cc(Cl)ccc24)CCCC3)cc1 | ? | 0% | -5% | -12% | ? | 27% | nt | nt | nt | nt | nt
COc1ccc(Nc2c3c(nc4ccc(NC(=O)c5cc(Cl)ccc5OC)cc24)CCCC3)cc1OC | 4.7µM* | 6.3µM* | 5µM* | 0% | ? | ? | -13% | -2% | 12% | 14µM* | 9.7µM*
O=C(Nc1nc2cccc(-c3ccc(CN4CCS(=O)(=O)CC4)cc3)n2n1)C1CC1 | nt | nt | nt | nt | nt | 15% | nt | nt | nt | nt | nt
Cc1ccc(NC(=O)/C=C/c2ccc(C)o2)c(C)c1 | nt | -4% | -24% | -1% | nt | 4% | nt | nt | nt | nt | nt
O=C(NCCc1csc(-c2ccc(F)cc2)n1)c1c(F)cccc1Cl | ? | 3% | 1% | -8% | 5% | -4% | ? | ? | ? | -9% | 29%
Fc1cc(-c2cccc3ncc(-c4cnn(C5CCNCC5)c4)nc23)cc(F)c1CN1CCOCC1 | nt | nt | nt | nt | nt | -4% | nt | nt | nt | nt | nt
Cc1ccccc1Cn1c(=O)n(CC2CCC(C(=O)N3CCOCC3)CC2)c(=O)c2sccc21 (stereo unspecified) | 12µM* | 6% | 3% | 0% | -8% | 4% | -8% | 6% | 2% | -2% | -24%
O=C1CCCC2=C1C(c1[nH]ncc1Cl)N=C(Nc1nc3ccccc3o1)N2 (stereo unspecified) | nt | nt | nt | nt | nt | -8% | nt | nt | nt | nt | nt
COc1c(Cl)cc(Cl)cc1/C=C(\C#N)c1nc2ccccc2[nH]1 | 11µM* | -19% | 2% | -9% | ? | i | ? | ? | 6% | -19% | ?
O=C(O)[C@H]1O[C@H](Oc2cc3oc(-c4ccccc4)cc(=O)c3c(O)c2O)[C@H](O)[C@@H](O)[C@H]1O | nt | nt | nt | nt | nt | 3% | nt | nt | nt | nt | nt
